The whole screen tested about 310,000 compounds, of which about 14,000 (4.5%) showed an effect of 50% or more. The effect is printed as a negative number. The list comes from a sample in which strong results are over-represented; it also holds similar structures and randomly drawn compounds.
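Also: peak tail current of the secondary pulse compared with the same well before compound.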

Chain of human ether-à-go-go-related gene (hERG) potassium channel (Q12809 whole entry, looked up): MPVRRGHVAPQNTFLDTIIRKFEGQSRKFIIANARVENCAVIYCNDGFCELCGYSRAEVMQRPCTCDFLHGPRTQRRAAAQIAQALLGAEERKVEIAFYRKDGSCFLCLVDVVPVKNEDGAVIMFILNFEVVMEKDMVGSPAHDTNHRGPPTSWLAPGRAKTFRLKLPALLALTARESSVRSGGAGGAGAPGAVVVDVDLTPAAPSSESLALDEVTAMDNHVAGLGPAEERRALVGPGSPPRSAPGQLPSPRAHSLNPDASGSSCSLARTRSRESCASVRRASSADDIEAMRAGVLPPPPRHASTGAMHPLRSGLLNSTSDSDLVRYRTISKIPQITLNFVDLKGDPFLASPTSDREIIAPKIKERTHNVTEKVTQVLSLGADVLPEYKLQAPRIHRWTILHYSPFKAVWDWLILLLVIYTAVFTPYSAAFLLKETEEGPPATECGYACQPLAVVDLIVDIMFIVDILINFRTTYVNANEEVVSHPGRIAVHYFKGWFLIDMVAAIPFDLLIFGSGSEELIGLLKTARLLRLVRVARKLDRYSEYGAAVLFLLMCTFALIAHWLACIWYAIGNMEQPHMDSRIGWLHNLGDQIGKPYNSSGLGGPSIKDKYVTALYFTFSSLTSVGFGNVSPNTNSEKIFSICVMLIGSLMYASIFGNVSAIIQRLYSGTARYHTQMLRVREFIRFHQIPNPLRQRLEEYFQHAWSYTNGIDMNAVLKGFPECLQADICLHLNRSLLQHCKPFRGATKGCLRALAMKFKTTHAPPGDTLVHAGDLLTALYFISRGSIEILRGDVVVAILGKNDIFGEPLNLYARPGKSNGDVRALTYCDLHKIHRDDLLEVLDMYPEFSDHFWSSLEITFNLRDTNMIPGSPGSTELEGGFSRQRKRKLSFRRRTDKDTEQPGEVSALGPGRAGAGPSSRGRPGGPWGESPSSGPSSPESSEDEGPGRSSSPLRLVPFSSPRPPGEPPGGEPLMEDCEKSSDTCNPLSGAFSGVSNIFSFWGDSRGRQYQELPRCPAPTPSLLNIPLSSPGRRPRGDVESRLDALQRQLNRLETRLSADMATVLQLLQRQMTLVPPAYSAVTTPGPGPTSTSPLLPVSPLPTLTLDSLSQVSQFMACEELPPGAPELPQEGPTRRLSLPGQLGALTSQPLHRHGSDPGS

This assay addresses human ether-à-go-go-related gene (hERG) potassium channel (human, UniProt Q12809). Put plainly: primary screen, population patch clamp on CHO cells stably expressing hERG; higher = less effect of the substance.
Regarding `CCC1CCCCN1CCCNC(=O)c1ccc(CS(=O)(=O)c2ccccc2C)o1` (stereo not drawn), the “hERG current change (%, negative = inhibition) at 10uM” value was -26.5%.

In the case of `COc1ccc(-c2cc3nc(C)c(CCC(=O)NCc4ccc(F)cc4)c(C)n3n2)c(OC)c1`, the “hERG current change (%, negative = inhibition) at 10uM” value is -60.4%.

Turning to `COc1ccc(-c2nnc3ccc(SCC(=O)NCc4ccco4)nn23)cc1OC`, the “hERG current change (%, negative = inhibition) at 10uM” value is recorded as -28.3%.

Turning to `CC1CCC2(CC1)NC(=O)N(CC(=O)N(Cc1ccccc1)C(C)(C)C)C2=O` (stereo not drawn), the “hERG current change (%, negative = inhibition) at 10uM” value is given as 10.6%.

On to `Cc1ccc2c(c1)c1c(n2CC(O)CN2CCCCCC2)CCCC1.Cl` (stereo not drawn), for which the “hERG current change (%, negative = inhibition) at 10uM” value was -65.6%.

For the compound `CCn1c(CNc2cccc(Cl)c2)nnc1SCC(=O)OC1CCCCC1`, the “hERG current change (%, negative = inhibition) at 10uM” value is -25%.

For `Cc1cc(NC(=O)C2CCCCC2)nc2c1c(=O)oc1ccccc12`, the “hERG current change (%, negative = inhibition) at 10uM” value is on record as 3.61%.

As to `O=c1[nH]c2cc3c(cc2cc1CN(CCO)S(=O)(=O)c1ccccc1)OCCO3`, the “hERG current change (%, negative = inhibition) at 10uM” value was -19%.

`O=C(Cc1cccc(C(F)(F)F)c1)OCC(=O)N1CCN(S(=O)(=O)c2ccc(Cl)cc2)CC1`: the “hERG current change (%, negative = inhibition) at 10uM” value was -6.07%.

As to `CCOc1ccc(-n2c(SCC)nc3c(c2=O)SCC3)cc1`, the “hERG current change (%, negative = inhibition) at 10uM” value is 15%.

As for `c1ccc(CN2CCCC3(CCCN(Cc4nc(CC5CC5)no4)C3)C2)cc1` (stereo not drawn), the “hERG current change (%, negative = inhibition) at 10uM” value was -52.1%.

Consider `C=CCSc1nnc(-c2ccccc2N=Cc2c(C)[nH]n(-c3ccccc3)c2=O)c(=O)[nH]1`, for which the “hERG current change (%, negative = inhibition) at 10uM” value is -26.5%.

In the case of `CCC(C(=O)OCc1csc(CC(=O)Nc2ccccc2C)n1)c1ccccc1` (stereo not drawn), the “hERG current change (%, negative = inhibition) at 10uM” value came out at -6.51%.

As for `CCN1/C(=C2\C(=O)N(C)C(=S)N2C)C=Cc2cc(C)ccc21`, the “hERG current change (%, negative = inhibition) at 10uM” value is given as -33.4%.

As for `O=c1[nH]c(=S)n(CCC2=CCCCC2)c(O)c1/C=N/Nc1ccccc1`, the “hERG current change (%, negative = inhibition) at 10uM” value stood at -7.83%.

On to `Cc1ccc(-c2cn(CCN)c(-c3ccc(Cl)nc3)n2)cc1`, for which the “hERG current change (%, negative = inhibition) at 10uM” value came out at -21.7%.

`COc1ccc(CC(=O)NCC2CCCN(Cc3ccc(F)cc3F)C2)cc1` (stereo not drawn): the “hERG current change (%, negative = inhibition) at 10uM” value is reported as -17.5%.

In the case of `COc1ccc(Cl)cc1S(=O)(=O)Oc1ccc(NC(C)=O)cc1`, the “hERG current change (%, negative = inhibition) at 10uM” value was -51.7%.

`Cc1ccc(C(=O)Nc2cccnc2N2CCN(C)CC2)cc1`: the “hERG current change (%, negative = inhibition) at 10uM” value is reported as -5.47%.

For the compound `CC(C)NC(=S)N1CCC(Cc2ccccc2)CC1`, the “hERG current change (%, negative = inhibition) at 10uM” value is -2.26%.

`Cc1cccc(-n2cc(CNCCc3nc(C)cc(C)n3)c(-c3cccc(F)c3)n2)c1`: the “hERG current change (%, negative = inhibition) at 10uM” value was -67.9%.

In the case of `CCN1CCCC1CNC(=O)c1cc2cc(F)ccc2[nH]1` (stereo not drawn), the “hERG current change (%, negative = inhibition) at 10uM” value is listed as -73.3%.

In the case of `CS(=O)(=O)N1CCN(c2nc(-c3ccc(F)cc3)cs2)CC1`, the “hERG current change (%, negative = inhibition) at 10uM” value is given as -77.2%.

With `O=S(=O)(Cc1ccccc1Cl)c1ncn[nH]1`, the “hERG current change (%, negative = inhibition) at 10uM” value was found to be 14.2%.

With `Cn1nnc(NC(=O)/C=C/c2ccco2)n1`, the “hERG current change (%, negative = inhibition) at 10uM” value is recorded as 8.33%.

Regarding `O=C(CSc1nc2ncc(Br)cc2[nH]1)c1cccc([N+](=O)[O-])c1`, the “hERG current change (%, negative = inhibition) at 10uM” value is listed as -45.7%.

Regarding `CCc1nccn1CCC(=O)NC1CC(C)(C)Cc2c1cnn2-c1ccc(OC)cc1` (stereo not drawn), the “hERG current change (%, negative = inhibition) at 10uM” value was -16.2%.

Consider `COc1cccc(-c2cnc(OC(C)(C)C)nc2OC(C)(C)C)c1`, for which the “hERG current change (%, negative = inhibition) at 10uM” value is reported as 14.7%.

As to `CC(C)Oc1cccc(-c2cc(C(=O)NN3CCOCC3)c3ccccc3n2)c1`, the “hERG current change (%, negative = inhibition) at 10uM” value is on record as -60.8%.

For the compound `CC[n+]1c(/C=C/C=C/N(C(C)=O)c2ccccc2)sc2cc(OC)ccc21.[I-]`, the “hERG current change (%, negative = inhibition) at 10uM” value stood at -32.8%.

As to `COc1ccc(CCNC(=O)CN2CCN(c3ccccc3Cl)CC2)cc1`, the “hERG current change (%, negative = inhibition) at 10uM” value is recorded as -19%.

Turning to `CCc1ccc(CN(C)Cc2nc(Cc3cccc(C(F)(F)F)c3)no2)nc1`, the “hERG current change (%, negative = inhibition) at 10uM” value is on record as -28.1%.

On to `O=[N+]([O-])c1ccccc1OCC(O)CN1CCN(CC(O)COc2ccccc2[N+](=O)[O-])CC1` (stereo not drawn), for which the “hERG current change (%, negative = inhibition) at 10uM” value is listed as -60.2%.

Consider `O=C(c1cccc(S(=O)(=O)N2CCCC2)c1)N1CCN(c2ccccc2)CC1`, for which the “hERG current change (%, negative = inhibition) at 10uM” value was -13%.

On to `Cc1cc(N)n(Cc2cccs2)n1`, for which the “hERG current change (%, negative = inhibition) at 10uM” value was -2.95%.

Turning to `Cc1sc(NC(=O)c2ccco2)c(C(c2cccnc2)N2CCN(C)CC2)c1C` (stereo not drawn), the “hERG current change (%, negative = inhibition) at 10uM” value was -32.7%.

As to `CSCc1ccc(C(=O)N2CCCC(Nc3ccc(F)cc3)C2)o1` (stereo not drawn), the “hERG current change (%, negative = inhibition) at 10uM” value is -18.7%.

On to `COCC(=O)N1CCCC(C(=O)c2ccc3c4c(cccc24)CC3)C1` (stereo not drawn), for which the “hERG current change (%, negative = inhibition) at 10uM” value is -21.2%.

Consider `O=c1cc(/N=C/c2coc3c(ccc4ccccc43)c2=O)[nH]c(=S)[nH]1`, for which the “hERG current change (%, negative = inhibition) at 10uM” value came out at 11%.
